Assay outcomes as filed in PubChem BioAssay.
This is a sample that favours compounds with a hit; in the whole collection about 5.4% have one here.
CSC inhib = cancer stem cell inhibition; cancer stem cell-like cells viability, luminescence; inhibition, % at 7.5 µM; actives 1.1% (n = 300,000); in the data active = inhibition above about 75%; inconclusive = no clear call, values can overlap the other calls; tested in HMLE shEcad cells
PP5 inh = blocks human protein phosphatase 5 activity; inhibition, % at 6.7 µM; purified PP5c, OMFP substrate fluorescence; AID 1987; actives 0.18% (n = 320,000);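 active = inhibition above the campaign's mean inhibition across all tested compounds plus 3 SD, cut at about 9.5% in these data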
PP1 inh = blocks human PP1-alpha phosphatase, a PP5 counter-screen; inhibition, % at 6.7 µM; actives 0.9% (n = 320,000); purified PP1alpha, OMFP fluorescence; P62136;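 active = inhibition above the mean inhibition of all tested compounds plus 3 SD, computed separately for each screening campaign, cut at about 15% in these data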
ALR inh = human ALR oxidase inhibition via reduced H2O2 | P55789 | purified ALR, DTT oxidation, H2O2 HRP-luminol luminescence | inhibition, % (no concentration beside the values) | actives 3.8% (n = 290,000);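 active = mean replicate inhibition above about 79%, with every replicate also reaching it, limit read from the data; inconclusive = only one of the two criteria met; inactive = mean below limit and not every replicate reaching it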
Target sequence (P55789 whole entry, looked up): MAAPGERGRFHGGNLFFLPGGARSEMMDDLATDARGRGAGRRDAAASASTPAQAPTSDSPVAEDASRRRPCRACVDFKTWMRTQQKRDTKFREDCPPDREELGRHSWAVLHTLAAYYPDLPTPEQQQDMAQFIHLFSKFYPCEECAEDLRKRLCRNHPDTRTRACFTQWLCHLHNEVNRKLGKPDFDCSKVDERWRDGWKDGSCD
Calb FLC = C. albicans growth modulation with fluconazole | growth inhibition, % (concentration not given with the values) | actives 0.57% (n = 300,000) | C. albicans CaCi-2 (fluconazole-resistant clinical isolate) + fluconazole, Alamar Blue growth, 48 h;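 active = growth inhibition above about 58% in most replicates, limit read from the data, passing the limit was not always enough; inconclusive = exactly half the replicates above a set limit; inactive = most replicates below a set limit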;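 also: all wells also contain fluconazole at 8 µg/ml as a sub-toxic cotreatment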
PP5 conf = confirmation of human PP5 phosphatase inhibitors; actives 22% (n = 460); Purified PP5, fluorogenic phosphatase substrate, fluorescence; inhibition, % at 6.7 µM; shares compounds with PP5 inh; in the data active = inhibition above about 9.5%
PP1 inh counter = PP1 phosphatase inhibition, counter-screen for PP5 inhibitors. shares compounds with PP5 inh. PP1 enzyme, fluorescent phosphatase substrate. inhibition, % at 6.7 µM. actives 4% (n = 460). AID 2355; in the data active = inhibition above about 16%
Of the large screens only hits and unclear results are named; the others gave an inactive call (follow-up assays come after a bar, where shown).

CC(C)C(=O)Nc1cccc(C(=O)Nc2ccccc2C(=O)O)c1	PP5 inh 10.3 | PP5 conf inactive | PP1 inh counter inactive
O=c1[nH]c(C2CCN(S(=O)(=O)c3ccccc3)CC2)nc2c1nnn2Cc1ccccc1	none
Cc1cccc(-n2[nH]c(C)c(C=Nc3ccc4[nH]c(=O)[nH]c4c3)c2=O)c1	none
COc1ccc(C2=NCN(c3ccc(C)cc3)C(=S)N2)cc1	PP5 inh 10.8 | PP5 conf inactive | PP1 inh counter inactive
O=C(c1ccc([N+](=O)[O-])cc1)N1CCN(c2ncc(Br)cn2)CC1	PP5 inh 10.7 | PP5 conf inactive | PP1 inh counter inactive
Cc1onc(-c2ccccc2)c1C(=O)OCC(=O)Nc1ccc(OC(F)(F)F)cc1	PP5 inh 9.7 (no result: CSC inhib, ALR inh, Calb FLC) | PP5 conf inactive | PP1 inh counter inactive
Cc1ccc([N+](=O)[O-])cc1-c1ccc(/C=N/NC(=O)CN2CCOCC2)o1	PP5 inh 12.0 (no result: ALR inh) | PP5 conf inactive | PP1 inh counter inactive
Cc1snc(S(=O)(=O)/C(C#N)=N/Nc2ccc(C(F)(F)F)cc2)c1C#N	CSC inhib 89.0, PP5 inh 10.3 (no result: ALR inh) | PP5 conf inactive | PP1 inh counter inactive
Cn1cc(CNCCCn2ncc3ccccc32)c(-c2ccccc2F)n1	PP5 inh 16.0 | PP5 conf inactive | PP1 inh counter inactive
CCOC(=O)C1CCCN(C2CC(=O)N(c3ccc(NC(C)=O)cc3)C2=O)C1 (stereo not drawn)	none
Cc1ccc(Sc2ccc(N)cn2)cc1	PP5 inh 13.7 | PP5 conf inactive | PP1 inh counter inactive
Cc1cc([N+](=O)[O-])nn1CC(=O)NNC(=S)Nc1ccc(Cl)cc1	ALR inh inconclusive
Cc1cccc(C(=O)NCc2nnc(SCC(=O)NC3=NCCS3)n2C)c1	none (no result: ALR inh)
CCC(CC)C(=O)Nc1cccc(C(=O)Nc2ccc(OC)cc2[N+](=O)[O-])c1	PP5 inh 10.3 | PP5 conf inactive | PP1 inh counter inactive
O=C1C(c2ccccc2)=[N+]([O-])c2ccccc21	CSC inhib 81.8, PP5 inh 10.3, ALR inh 91.4 | PP5 conf 36.0 | PP1 inh counter 87.6
O=[N+]([O-])c1ccc(N/N=C2\CC3CC=CC23)c([N+](=O)[O-])c1 (stereo not drawn)	none
COc1ccc(C(CNC(=O)c2cccc(Br)c2)N2CCCC2)cc1 (stereo not drawn)	PP5 inh 10.5 | PP5 conf inactive | PP1 inh counter inactive
CCCN(CCC)C(=O)CC(c1ccccc1)c1cc(Br)ccc1O (stereo not drawn)	PP5 inh 11.5 | PP5 conf inactive | PP1 inh counter inactive
COC(=O)C1=C(N)OC2=C(C(=O)CC(C)(C)C2)C1c1cccs1 (stereo not drawn)	none
COc1ccc(CN(C(=O)c2ccco2)c2ccc(C)cc2)cc1OC	none (no result: ALR inh)
COc1cccc(-c2cc(C(=O)Nc3cnn(Cc4ccc(F)cc4)c3)no2)c1	PP5 inh 13.6 | PP5 conf inactive | PP1 inh counter inactive
O=C1c2ccccc2C(=O)C12OC2c1ccc(Cl)cc1 (stereo not drawn)	PP5 inh 11.3 (no result: ALR inh) | PP5 conf 31.7 | PP1 inh counter inactive
CN1/C(=C\C=C(C#N)C#N)C(C)(C)c2ccccc21	none
NC(=O)c1nn(-c2ccccc2)nc1NC(=O)CN1CCOCC1	none
CCC(CC)C(=O)Nc1cccc(C(=O)Nc2ccc(S(=O)(=O)Nc3ccc(C)cc3)cc2)c1	PP5 inh 10.4 | PP5 conf inactive | PP1 inh counter inactive
Cc1ccc(NCc2ccccc2O)c(C)c1	ALR inh inconclusive
Cc1cc(C)cc(NC(=O)C2C3C=CC(O3)C2C(=O)O)c1 (stereo not drawn)	PP5 inh 19.9 | PP5 conf inactive | PP1 inh counter 18.9
CCOc1cc(-c2cc(-c3ccc(C)cc3)nc(N)c2C#N)ccc1O	PP5 inh 9.7, Calb FLC inconclusive | PP5 conf inactive | PP1 inh counter inactive
C=CCn1c(SCC(=O)Nc2ccccc2OC)nc(O)c(CC)c1=O	none (no result: ALR inh)
COC(=O)C1(C)NC(c2ccc(O)cc2)C2C(=O)N(c3ccc(F)cc3)C(=O)C21 (stereo not drawn)	PP5 inh 10.0 | PP5 conf inactive | PP1 inh counter inactive
O=C(Nc1nccs1)c1cc2sccc2n1Cc1ccc(F)cc1	PP5 inh 10.1 | PP5 conf inactive | PP1 inh counter inactive
